The results in this text go back to PubChem BioAssay (NCATS).

SMILES strings stand for the structures.

The first assay can be described thus: qHTS profiling of the MIPE4 collection as inhibitors of Plasmodium falciparum (HB3) proliferation (AID 743347).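 Also: plate controls were DMSO vehicle wells for no effect and artemisinin wells for full effect.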 The conditions noted are these: P. falciparum HB3 in erythrocytes, SYBR Green DNA, 72 h; at 28.5 µM (top of the series) unless noted. In outline: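 Erythrocytes infected with P. falciparum (0.3% parasitemia, 2.5% hematocrit) incubated with compounds 72 h at 37 C, 5% CO2. Lysis with saponin/Triton buffer containing SYBR Green I, overnight at room temperature in the dark; DNA fluorescence (485/535 nm) normalised to 0.29 uM artemisinin and DMSO.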
On the technique in general: Quantitative high-throughput screening tests each substance at several concentrations.
`O=[N+]([O-])c1ccc(Nc2ccccc2-c2ccccc2)c2nonc12`: the growth, % of control worked out at 75.1%.
The compound `CCC(=C(CC)c1ccc(O)cc1)c1ccc(O)cc1` showed a growth, % of control of 90.8%.
In the case of `C=C1c2cccc(O)c2C(O)=C2C(=O)[C@@]3(O)C(O)=C(C(N)=O)C(=O)[C@@H](N(C)C)[C@@H]3[C@@H](O)[C@H]12`, the growth, % of control turned out to be 15.6%.
Same read-out and setting: next, `CC(=O)NCCC(=O)N[C@@H](CCC(N)=O)C(=O)N[C@@H](CO)C(=O)N[C@@H](CCC(N)=O)C(=O)N[C@@H](CCC(N)=O)C(=O)N[C@H](C(=O)N[C@@H](Cc1ccccc1)C(=O)N[C@]1(C)CCCCCCC=CCCC[C@@](C)(C(=O)N[C@@H](CCC(N)=O)C(=O)N[C@@H](CC(N)=O)C(N)=O)NC(=O)[C@H](CC(C)C)NC(=O)[C@H](CC(C)C)NC(=O)[C@@H](CCCNC(=N)N)NC(=O)[C@H](Cc2c[nH]c3ccccc23)NC(=O)[C@H](CC(C)C)NC(=O)[C@H](CC(N)=O)NC1=O)[C@H](C)O`: 30.1%; `COc1ccc2cc1Oc1ccc(cc1)C[C@H]1c3cc(c(OC)cc3CCN1C)Oc1c(OC)c(OC)cc3c1[C@H](C2)N(C)CC3`: 13.9%.
For `CCC(c1ccc(O)cc1)C(CC)c1ccc(O)cc1` (stereo not given), the growth, % of control stood at 106%.
On the same count and under the same terms, next, `Cc1ccc2c(c1)c1c(n2CCc2ccc(C)nc2)CCN(C)C1`: 135%.
Compound `CCCCC[C@H](O)C=C[C@H]1[C@H](O)CC(=O)[C@H]1CCCCCCC(=O)O` gave a growth, % of control of 103%.
For the compound `O=c1[nH]c(=O)n([C@H]2C[C@@H](O)[C@@H](CO)O2)cc1I`, the growth, % of control came to 62.7%.
Turning to `Cn1cc(-c2ccc3nnc(Sc4ccc5ncccc5c4)n3n2)cn1`, the growth, % of control is 43.3%.
Still for that read-out and setting: in the case of `Cc1ccc(NC(=O)Nc2cc(C(F)(F)F)ccc2F)cc1Nc1ccc2c(c1)NC(=O)C2=Cc1ccc[nH]1` it was 10.9%; in that of `O=c1[nH]nc(OCCCc2ccc(Cl)cc2)c(NCc2cccnc2)c1Br`, 10.3%.
Same read-out and setting: next, `CC(O)=C(C#N)C(=O)Nc1ccc(C(F)(F)F)cc1`: 83.8%; `CC(C)Oc1cc(Nc2nc(N[C@@H](C)c3ccc(F)cn3)ncc2Cl)[nH]n1`: 14.7%; `CCC(=O)OCC(=O)[C@@]1(OC(=O)CC)[C@@H](C)C[C@@H]2[C@H]3CCC4=CC(=O)C=C[C@]4(C)[C@@]3(F)[C@@H](O)C[C@@]21C`: 48.2%.
`CCOC(=O)[C@@H](N)CCC(=O)N[C@@H](CSCc1ccccc1)C(=O)N[C@@H](C(=O)OCC)c1ccccc1` showed a growth, % of control of 101%.
In the case of `COc1ccnc(CS(=O)c2nc3ccc(OC(F)F)cc3[nH]2)c1OC` (stereo not given), the growth, % of control stood at 91%.
In the case of `COc1ccc(CCN(C)CCCOc2ccc(S(=O)(=O)c3[nH]c4ccccc4c3C(C)C)cc2)cc1OC`, the growth, % of control was 42.9%.
As to `CCOC(=O)N1c2ccc(C(F)(F)F)cc2[C@@H](N(Cc2cc(C(F)(F)F)cc(C(F)(F)F)c2)C(=O)OC)C[C@H]1CC`, the growth, % of control worked out at 3.55%.
Still for that read-out and setting: in the case of `O=C(CCCN1CCN(c2ccc(F)cc2)CC1)NC1c2ccccc2CSc2ccccc21` (stereo not given) it was 57.9%.
In turn, `C[C@@H](O)[C@H]1C(=O)N2C(C(=O)OCOC(=O)C(C)(C)C)=C(SC3CN(C4=NCCS4)C3)[C@H](C)[C@H]12` showed a growth, % of control of 104%.
Turning to `Oc1cc(O)cc(C=Cc2ccc(O)c(O)c2)c1`, the growth, % of control worked out at 50.9%.
`C#CCN(C)CC1=Cc2ccccc2Oc2ccccc21`: the growth, % of control was 25.1%.
Turning to `COc1cc(F)c(C(C)C)cc1-c1ccc(C(F)(F)F)cc1CN1C(=O)O[C@H](c2cc(C(F)(F)F)cc(C(F)(F)F)c2)[C@@H]1C`, the growth, % of control worked out at 9.46%.
With `O=C(Nc1ccc(OC(F)(F)F)cc1)c1sccc1NCc1ccnc2ccccc12`, the growth, % of control was determined as 67.5%.
`CCc1cccc(CC)c1NC(=O)N1Cc2[nH]nc(NC(=O)c3ccc(N4CCN(C)CC4)cc3)c2C1`: the growth, % of control amounted to 6.85%.
On to `NC[C@H]1O[C@H](O[C@@H]2[C@@H](O)[C@@H](O[C@H]3O[C@H](CO)[C@@H](O)[C@H](N)[C@@H]3O)[C@H](N)C[C@@H]2N)[C@H](O)[C@@H](O)[C@H]1O`, for which the growth, % of control is 66.9%.
The compound `C=CC[N+]1([C@H]2C[C@H]3[C@@H]4CC[C@H]5C[C@H](O)[C@@H](N6CCOCC6)C[C@]5(C)[C@@H]4CC[C@]3(C)[C@H]2OC(C)=O)CCCC1` came in with a growth, % of control of 40.8%.
`COc1cc2nccc(Oc3ccc(NC(=O)Nc4cc(C)on4)c(Cl)c3)c2cc1OC` displayed a growth, % of control of 3.73%.
Still for that read-out and setting: next, `c1ccc(CNc2nc(N3CCOc4ccccc43)nc3c2CCCC3)cc1`: 8.4%.
As to `Clc1ccc(C2(c3ccc(-c4cn[nH]c4)cc3)CCNCC2)cc1`, the growth, % of control amounted to 4.19%.
The same measure, in the same setting: next, `O=C(Nc1ccccc1)Nc1ccc(-c2ccc(C(=O)[C@H]3CCC[C@H]3C(=O)O)cc2)cc1`: 51.7%; `CC=C(C(=CC)c1ccc(O)cc1)c1ccc(O)cc1`: 70.1%.
Regarding `COc1ccc(-c2cc(=O)c3c(O)cc(O[C@@H]4O[C@H](CO[C@@H]5O[C@@H](C)[C@H](O)[C@@H](O)[C@@H]5O)[C@@H](O)[C@H](O)[C@@H]4O)cc3o2)cc1O`, the growth, % of control was 23.4%.

The next assay can be described thus: High-throughput drug toxicity screening in the BPDCN cell line Gen2.2 (AID 1224824).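 Also: cells exposed to compounds for 48 h before reading.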 The note with it: Gen2.2 BPDCN cells; at 45.8 µM (top of the series) unless noted. The procedure, abridged:
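Seed 500 exponentially growing Gen2.2 cells/well; add compounds by pin tool; incubate 48 h, 37 °C, 5% CO2; add CellTiter-Glo, 15 min RT; read luminescence. % activity vs DMSO (100%) and bortezomib (0%).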
With `O=[N+]([O-])c1ccc(Nc2ccccc2-c2ccccc2)c2nonc12`, the cell viability, % of control (lower = more cytotoxic) amounted to 145%.
